LASV entry inh – inhibitors of Lassa virus binding or cell entry; Potency, µM (highest dose often 37.9 µM), for the others: top-dose activity change, negative = inhibition, most hits filed as inhibitors; actives 1.2% (n = 300,000); Lassa virus pseudotype entry inhibition, cell reporter; calls by dose curve; tested in HEK293 cells; also: potency is read from the fitted curve at half-maximal effect; nearly all actives have a fitted effect of over 50% in size
Marburg entry inh – blocks Marburg virus binding to or entry into cells. Marburg virus pseudotyped entry inhibition, cell reporter. Potency, µM (top dose mostly 37.8 µM), inactives show at the highest dose activity change, negative = inhibition, actives largely listed as inhibitors. actives 1.8% (n = 300,000). AID 540276; calls by dose curve; tested in HEK293 cells; also: potency is read from the fitted curve at half-maximal effect
FMDV inh – antivirals against foot and mouth disease virus; AID 1159524; actives 1.2% (n = 410,000); FMDV antiviral cell-based qHTS; Potency, µM (series often up to 57.9 µM), for inactives: at the top dose activity change, negative = inhibition, most hits filed as inhibitors; calls by dose curve; tested in HEK293T cells; also: read-out not given here; potency is read from the fitted curve at half-maximal effect; nearly all actives have a fitted effect of over 45% in size
HCMV antiviral – blocks human cytomegalovirus replication; HFF cells, HCMV-luciferase reporter, 72 h; active compounds read low; activity change, negative = inhibition, % at 57.5 µM; actives 4.5% (n = 410,000); AID 1259415; in the data active = activity change below about -60%; inconclusive = no clear call, values can overlap the other calls; inactive = above about -39%
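Two compound doses tested in HFFs infected with HCMV-luciferase, MOI 1 PFU/cell, 72 h at 37C. Lysate luminescence read with OneGlo; data normalized against buffer-only and 10uM Salinomycin inhibitor controls.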
Active calls of the source: *; [ ] = another dose, or the depositor's remark. The list is not random: actives were taken first. Their share in the collection is about 6.2%. % is scaled to controls: 0 for no effect and ±100 for the full control effect.

Results for CCN(CC)CCNc1nc(-c2cccs2)c(CC(=O)O)s1 ?
LASV entry inh: 14.0%; Marburg entry inh: inconclusive; FMDV inh: -12.3%; HCMV antiviral: -87.2*

What do the screens show for `Cc1cccc(CNc2cc(-c3ccoc3)ncn2)c1`?
FMDV inh: -18.6%

Results for Cc1cc(Cl)c(S(N)(=O)=O)cc1OCC(=O)NC1CCCCC1 ?
LASV entry inh: 14.1%; Marburg entry inh: inconclusive; FMDV inh: 2.1%; HCMV antiviral: -14.3

How did COc1ccc(-n2c(=O)c3ccccc3n(Cc3cccc(C)c3)c2=O)cc1 do in these assays?
LASV entry inh: 23.6%[46.1 µM]; Marburg entry inh: 9.2%[46.1 µM]; FMDV inh: -28.8%; HCMV antiviral: -22.7

Results for CCCNCC(O)COc1ccccc1C(=O)CCc1ccccc1 (configuration not stated) ?
LASV entry inh: inconclusive; Marburg entry inh: 9.2µM*; FMDV inh: -1.7%; HCMV antiviral: 28.1

What do the screens show for `S=C(Nc1ccccc1)Nc1nccs1`?
LASV entry inh: 14.6µM*; Marburg entry inh: 14.1µM*; FMDV inh: 34.3%; HCMV antiviral: -18.6

What do the screens show for `CS(=O)(=O)N1CCC[C@@]2(CCN(Cc3ccccc3)C2)C1`?
FMDV inh: -18.6%

How did CCNc1ccccc1 do in these assays?
HCMV antiviral: -1.7

What do the screens show for `O=C(N/N=C/c1cccs1)c1n[nH]c2c1CCCC2`?
LASV entry inh: 2.24µM*; Marburg entry inh: inconclusive; FMDV inh: -23.2%; HCMV antiviral: -85.4*

How did O=S(=O)(c1ccc(F)cc1)c1nc(-c2ccco2)oc1Nc1ccccc1 do in these assays?
LASV entry inh: inconclusive; Marburg entry inh: 10.9%; FMDV inh: 54.3%; HCMV antiviral: 5.8

Results for CCCCc1nc2cc(C(=O)N3CCN(c4nc(C)cnc4C)CC3)ccc2o1 ?
FMDV inh: -8.0%; HCMV antiviral: 0.0

Results for O=C(NC(c1ccc(Cl)cc1)c1c(O)ccc2ccccc12)c1ccccc1 (configuration not stated) ?
LASV entry inh: inconclusive; Marburg entry inh: inconclusive; FMDV inh: inconclusive; HCMV antiviral: -100.9*

Results for CC(C)c1ccccc1OCC(=O)NCC(c1cccs1)N1CCOCC1 (configuration not stated) ?
LASV entry inh: -19.6%; Marburg entry inh: inconclusive; FMDV inh: 31.6µM*; HCMV antiviral: -15.4

Results for CC(=O)c1c(C)[nH]c(C(=O)OCc2ccc(F)cc2Cl)c1C ?
LASV entry inh: -15.9%; Marburg entry inh: inconclusive; FMDV inh: -21.5%; HCMV antiviral: -68.3*

What do the screens show for `COCCCNC(=O)c1ccc(C(=O)NCCCOC)cc1`?
LASV entry inh: 27.5%[14.3 µM]; Marburg entry inh: 12.3%; FMDV inh: -2.9%; HCMV antiviral: 20.3

How did O=C(Nc1ccc(Cl)c(S(=O)(=O)N2CCCCC2)c1)c1ccncc1 do in these assays?
LASV entry inh: -26.6%; Marburg entry inh: inconclusive; FMDV inh: -33.9%; HCMV antiviral: -77.3*

How did CCc1ccc(N2C(=O)NC(=O)/C(=C\C=C\c3ccco3)C2=O)cc1 do in these assays?
FMDV inh: 25.1µM*; HCMV antiviral: -76.6*

Results for NC(=S)Nc1ncc(C(F)(F)F)cc1Cl ?
LASV entry inh: 15.3%; Marburg entry inh: -14.8%[46.1 µM]; FMDV inh: -13.5%; HCMV antiviral: -92.0*

How did COc1c2ccccc2nn1CCCCCO do in these assays?
HCMV antiviral: 3.1

Results for CSc1nc2ccc(Br)cc2[nH]1 ?
LASV entry inh: -1.1%; Marburg entry inh: inconclusive; FMDV inh: 17.6%; HCMV antiviral: -39.7

How did CC(C)c1ccc(C2CC(=O)c3cnc(N4CCc5ccccc5C4)nc3C2)cc1 (configuration not stated) do in these assays?
LASV entry inh: -13.9%; Marburg entry inh: 11.6%; FMDV inh: 9.1%; HCMV antiviral: 11.7

What do the screens show for `CCOc1ccc(CNC(=O)c2cc3ccccn3n2)cc1`?
LASV entry inh: inconclusive; FMDV inh: 63.8%; HCMV antiviral: 87.2

Results for CN(C)c1ccc(-[n+]2c(-c3ccccc3)cc(-c3ccccc3)cc2-c2ccccc2)cc1 ?
LASV entry inh: inconclusive; Marburg entry inh: inconclusive; FMDV inh: 31.6µM*; HCMV antiviral: -98.9*

Results for C[C@@H]1C=CCC(=O)N[C@@H](c2ccc3ccccc3c2)[C@H](C)C=CCC(=O)N[C@@H]1c1ccc2ccccc2c1 ?
Marburg entry inh: 2.66µM*

How did CCOc1ccc(NC(=O)c2c3c(nc4ccccc24)CCC3)cc1 do in these assays?
LASV entry inh: 23.2%[46.1 µM]; Marburg entry inh: -16.8%[46.1 µM]; FMDV inh: 5.5%; HCMV antiviral: -17.4

Results for CCCSCCCNC(=O)Cn1c(-c2cccs2)cc2ccccc21 ?
LASV entry inh: 1.1%[46.1 µM]; FMDV inh: -16.5%; HCMV antiviral: -9.2

Results for CC(=O)Nc1ccc(NC(=O)C2CCN(c3cnccn3)CC2)cc1 ?
LASV entry inh: 7.7%[46.1 µM]; Marburg entry inh: -8.0%[46.1 µM]; FMDV inh: -0.3%; HCMV antiviral: -9.4

How did COc1cccc(NC(=O)CSc2nc(=O)n(Cc3ccncc3)c3c2CCCC3)c1 do in these assays?
LASV entry inh: -3.0%; Marburg entry inh: 0.6%; FMDV inh: -19.4%; HCMV antiviral: -84.6*

Results for COc1ccc(CC(=O)NNc2ncnc3c2cnn3-c2ccc(C)cc2)cc1 ?
LASV entry inh: -19.6%; Marburg entry inh: 5.2%; FMDV inh: -0.8%; HCMV antiviral: 13.9

How did COC(=O)CNc1nc(-c2cccnc2)nc2ccccc12 do in these assays?
LASV entry inh: 19.0%; Marburg entry inh: -0.2%; FMDV inh: -26.8%; HCMV antiviral: -2.6

What do the screens show for `O=C(CNC(=O)c1ccccc1Cl)N/N=C/c1ccc([N+](=O)[O-])s1`?
LASV entry inh: inconclusive; Marburg entry inh: inconclusive; FMDV inh: -10.3%; HCMV antiviral: -92.8*

Results for Cc1ccc(-c2cc3onc(-c4ccccc4)c3c(=O)n2C)cc1 ?
FMDV inh: 17.8µM*; HCMV antiviral: -70.8*

What do the screens show for `COc1ccc(OCc2cc(C(=O)N(C)C(C)c3ccon3)no2)c(Cl)c1` (configuration not stated)?
LASV entry inh: 3.3%; Marburg entry inh: -6.9%; FMDV inh: 31.8%; HCMV antiviral: -92.9*

How did CC(O)(C#CCN1CCCCCC1)c1ccccc1 (configuration not stated) do in these assays?
LASV entry inh: 3.3%; Marburg entry inh: -0.8%[46.1 µM]; FMDV inh: -6.1%; HCMV antiviral: -102.2*

What do the screens show for `CCN1C/C(=C/c2ccc(N3CCOCC3)cc2)C(=O)/C(=C/c2ccc(N3CCOCC3)cc2)C1`?
LASV entry inh: inconclusive; Marburg entry inh: inconclusive; FMDV inh: 28.2µM*; HCMV antiviral: -102.1*
